Data on 17 compounds can be found in publication PMC5540273 (PLoS ONE, 2017).

Test systems include AURKA; AURKB; AURKC; AXL; BLK; BMPR1A; BMPR1B; BMPR2.
What all share (conditions): concentration: 1 μM,replicates: in singlicate; n = 1
The test system of another experiment is T1, ASK2.
T1 construct: gene MAP3K6

Another experiment has as its system T2, BIKE.
T2 construct: gene BMP2K
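Also: KINOMEscan kinase panel screen.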

In the case of `COC(=O)c1cccc(NC(=O)NC2CCN(c3ccnc(NCc4ccc(F)cc4)n3)CC2)c1` [GSK1379860], the “%Inh” value in the experiment on ASK2 worked out at 4%; in the experiment on AURKA, 0%; in the experiment with AURKB, 0%; with AURKC it was 13%; with AXL it was 9%; in the experiment on BIKE it was 13%. Also, the “%Inh” value in the experiment on BLK is reported as 24%; with BMPR1A, 0%; with BMPR1B, 0%; in the experiment with BMPR2 it was 9%.
In the case of `Cn1ccc2ncnc(Oc3ccc(NC(=O)Nc4cccc(C(F)(F)F)c4)c(Cl)c3)c21`, the “%Inh” value in the experiment on ASK2 came out at 0%; in the experiment with AURKA, 0%; in the experiment on AURKB it was 51%; in the experiment with AURKC, 29%; with AXL, 75%; with BIKE, 0%. The “%Inh” value in the experiment on BLK is recorded as 6%; in the experiment on BMPR1A it was 15%; with BMPR1B, 0%; with BMPR2, 0%.
Take `Cc1ccn2nc(-c3ccc(F)cc3)c(-c3ccncc3)c2c1.Cl` [GW457859]: the “%Inh” value with ASK2 is listed as 0%; with AURKA, 10%; in the experiment with AURKB it was 0%; in the experiment on AURKC, 8%; in the experiment with AXL, 3%; in the experiment on BIKE, 17%. Further, the “%Inh” value in the experiment with BLK amounted to 26%; with BMPR1A it was 0%; in the experiment with BMPR1B it was 0%; in the experiment with BMPR2, 3%.
On to `C[C@@H]1CCN(C(=O)N2CCCC2)C[C@@H]1N(C)c1ncnc2[nH]ccc12`, for which the “%Inh” value came out at 0% with ASK2; 57% in the experiment with AURKA; 31% with AURKB; 6% in the experiment with AURKC; 7% with AXL; 25% in the experiment with BIKE. Moreover, the “%Inh” value came to 0% in the experiment with BLK, 0% in the experiment with BMPR1A, 13% in the experiment with BMPR1B and 20% in the experiment on BMPR2.
On to `CCCC(=O)Nc1n[nH]c2ncccc12` [SB-601436], for which the “%Inh” value in the experiment with ASK2 was 0%; in the experiment on AURKA it was 0%; with AURKB, 18%; with AURKC, 0%; with AXL it was 18%; in the experiment on BIKE it was 9%. For the same compound, the “%Inh” value in the experiment on BLK is 19%; with BMPR1A it was 0%; in the experiment on BMPR1B it was 0%; in the experiment on BMPR2, 17%.
`CS(=O)(=O)Nc1ccc(-c2ccnc3[nH]ccc23)cc1` [GSK993273]: the “%Inh” value in the experiment with ASK2 is 21%; in the experiment on AURKA, 39%; in the experiment on AURKB, 48%; in the experiment with AURKC, 76%; with AXL, 76%; in the experiment with BIKE it was 97.5%. For the same compound, the “%Inh” value in the experiment with BLK is on record as 0%; with BMPR1A, 1%; in the experiment on BMPR1B, 3%; with BMPR2, 43%.
With `COc1cccc(OC)c1C(=O)Nc1cccc(-c2nn3ccccc3c2-c2ccnc(Nc3cccc(F)c3)n2)c1` [GSK361065], the “%Inh” value with ASK2 is given as 0%; in the experiment with AURKA, 32%; in the experiment on AURKB, 0%; in the experiment on AURKC, 70%; with AXL, 30%; in the experiment with BIKE it was 0%. Besides, the “%Inh” value is 41% with BLK, 9% in the experiment on BMPR1A, 21% with BMPR1B and 0% in the experiment with BMPR2.
Regarding `COc1cc2ncn(-c3cc(OCC4CCCCC4)c(C(N)=O)s3)c2cc1OC` [GSK204559], the “%Inh” value in the experiment on ASK2 came out at 8%; in the experiment on AURKA, 0%; in the experiment on AURKB it was 13%; with AURKC, 60%; in the experiment on AXL, 0%; with BIKE, 90%. For the same compound, the “%Inh” value in the experiment on BLK was determined as 33%; in the experiment on BMPR1A it was 0%; with BMPR1B, 0%; in the experiment with BMPR2, 5%.
With `COc1ccc(Nc2nccc(N3CCC(NC(=O)c4cccc(C#N)c4)C3)n2)cc1` (centres unmarked) [GSK1379730], the “%Inh” value is recorded as 0% with ASK2; 0% in the experiment with AURKA; 0% in the experiment on AURKB; 22% with AURKC; 21% with AXL; 22% in the experiment with BIKE. Further, the “%Inh” value amounted to 38% with BLK, 6% in the experiment with BMPR1A, 0% in the experiment on BMPR1B and 0% with BMPR2.
Turning to `COc1cccc(C2=C(Nc3cccc(Cl)c3)C(=O)NC2=O)c1` [SB-341556], the “%Inh” value in the experiment on ASK2 amounted to 22%; in the experiment with AURKA, 0%; in the experiment on AURKB, 15%; in the experiment on AURKC it was 3%; in the experiment with AXL, 12%; in the experiment on BIKE, 34%. The “%Inh” value in the experiment on BLK turned out to be 72%; in the experiment with BMPR1A it was 0%; in the experiment on BMPR1B it was 0%; in the experiment with BMPR2, 0%.
As for `Cc1ccc(CC(=O)N2CCc3cc(-c4cn(C)c5ncnc(N)c45)ccc32)cc1` [GSK2634758], the “%Inh” value with ASK2 is recorded as 0%; in the experiment with AURKA, 8%; in the experiment with AURKB, 96.1%; in the experiment with AURKC, 47%; with AXL it was 98.8%; with BIKE, 16%. The “%Inh” value turned out to be 31% with BLK, 0% in the experiment on BMPR1A, 0% with BMPR1B and 0% with BMPR2.
Take `CSc1nccc(-c2c(-c3ccc(F)cc3)ncn2CCCN2CCOCC2)n1.Cl` [SB-217146]: the “%Inh” value with ASK2 is listed as 0%; with AURKA, 7%; with AURKB it was 35%; in the experiment with AURKC, 0%; in the experiment on AXL, 0%; with BIKE, 0%. Moreover, the “%Inh” value in the experiment on BLK was found to be 0%; in the experiment with BMPR1A, 0%; with BMPR1B it was 4%; in the experiment with BMPR2, 39%.
In the case of `C[C@@H]1CNc2c(sc3ccc4nc(-c5ccc(O)cc5)ccc4c23)C(=O)N1`, the “%Inh” value is 0% in the experiment on ASK2; 42% with AURKA; 24% with AURKB; 0% in the experiment on AURKC; 87% in the experiment on AXL; 0% in the experiment on BIKE. In addition, the “%Inh” value with BLK is 0%; in the experiment on BMPR1A, 27%; in the experiment on BMPR1B, 0%; with BMPR2, 7%.
On to `Cl.c1ccc(Oc2ccc(Nc3ccnc4cc(-c5ccc(CN6CCNCC6)o5)ccc34)cc2)nc1` [GW567142], for which the “%Inh” value with ASK2 was 0%; in the experiment with AURKA, 20%; in the experiment on AURKB it was 77%; in the experiment on AURKC, 27%; with AXL, 0%; in the experiment with BIKE, 0%. Besides, the “%Inh” value in the experiment with BLK is recorded as 86%; in the experiment on BMPR1A, 0%; with BMPR1B, 0%; in the experiment with BMPR2, 2%.
On to `Cn1ccc2ncnc(Oc3ccc(NC(=O)Nc4ccnc(C(F)(F)F)c4)c(Cl)c3)c21`, for which the “%Inh” value is 0% in the experiment on ASK2; 18% in the experiment on AURKA; 34% in the experiment with AURKB; 0% in the experiment on AURKC; 12% in the experiment with AXL; 0% in the experiment on BIKE. Besides, the “%Inh” value in the experiment with BLK amounted to 0%; with BMPR1A it was 0%; in the experiment on BMPR1B, 6%; in the experiment with BMPR2, 0%.
In the case of `Cn1ccc2ncnc(Oc3ccc(NC(=O)Nc4cnn(C(C)(C)C)c4)c(Cl)c3)c21`, the “%Inh” value was determined as 9% in the experiment on ASK2; 23% in the experiment on AURKA; 44% in the experiment on AURKB; 52% with AURKC; 76% in the experiment on AXL; 19% in the experiment on BIKE. Moreover, the “%Inh” value in the experiment on BLK is on record as 32%; in the experiment on BMPR1A, 17%; in the experiment on BMPR1B, 6%; in the experiment with BMPR2 it was 9%.
Regarding `COc1cccc(CNC(=O)NC2CCN(c3ccnc(Nc4cc(OC)c(OC)c(OC)c4)n3)C2)c1` (centres unmarked) [GSK1379765], the “%Inh” value with ASK2 turned out to be 0%; in the experiment with AURKA, 85%; in the experiment on AURKB, 91.4%; in the experiment with AURKC, 79%; with AXL it was 30%; with BIKE, 53%. The “%Inh” value in the experiment with BLK was found to be 9%; with BMPR1A, 0%; with BMPR1B, 0%; with BMPR2, 23%.
